Screening results deposited in PubChem BioAssay by National Center for Advancing Translational Sciences (NCATS).
KAT2A inh – inhibitors of human GCN5L2 histone acetyltransferase | Potency, µM (doses to about 58.9 µM), for inactives: top-dose activity change, negative = inhibition, actives largely listed as inhibitors | 390,000 tested, 0.21% active | GCN5L2 HAT assay, ThioGlo1 CoA-SH fluorescence
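GCN5L2 (20nM final) in 50mM HEPES, 0.1mM EDTA pH 7.5, 0.01% Tween-20 was preincubated 15 min at room temperature with compound, then given ThioGlo1 (50uM), H3(1-25) peptide (75uM) and acetyl-CoA (70uM); CoA-thiol fluorescence (Ex340/Em540) was read at 0 and 20 min.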
PLK1 PBD inh – blocks phosphopeptide binding to human PLK1 polo-box domain. 360,000 tested, 2.8% active. Plk1 PBD binding of FITC phosphopeptide, fluorescence polarization. AID 720504. Potency, µM, inactives show max response, negative = inhibition, hits mostly inhibitors. P53350; further: series mostly up to about 57 µM; nearly all actives have a fitted effect of over 65% in size
DT40 TDP1 CPT – DT40-hTDP1 cell growth loss with CPT; chicken DT40 Tdp1-/-;hTDP1 cells + 20 nM CPT, ATP luminescence, 48 h; Potency, µM (highest dose often 46.2 µM), for inactives: at the highest dose activity change, negative = growth inhibition, actives largely listed as inhibitors; 420,000 tested, 12% active; AID 686979; further: nearly all actives have a fitted effect of over 55% in size
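Cell growth measured by CellTiter-Glo luminescence after a minimum 48 h, 37 C compound exposure with 20 nM CPT in Tdp1-knockout DT40 cells stably expressing hTDP1, seeded 400/well; qHTS titration format.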
TDP1 block – inhibitors of human tyrosyl-DNA phosphodiesterase TDP1 | Potency, µM (top dose mostly 130 µM), inactives show at the top dose activity change, negative = inhibition, hits mostly inhibitors | 350,000 tested, 0.28% active | recombinant TDP1, AlphaScreen DNA substrate cleavage | AID 485290 | Q9NUW8; further: nearly all actives have a fitted effect of over 40% in size
Target sequence (Q9NUW8 whole entry, looked up): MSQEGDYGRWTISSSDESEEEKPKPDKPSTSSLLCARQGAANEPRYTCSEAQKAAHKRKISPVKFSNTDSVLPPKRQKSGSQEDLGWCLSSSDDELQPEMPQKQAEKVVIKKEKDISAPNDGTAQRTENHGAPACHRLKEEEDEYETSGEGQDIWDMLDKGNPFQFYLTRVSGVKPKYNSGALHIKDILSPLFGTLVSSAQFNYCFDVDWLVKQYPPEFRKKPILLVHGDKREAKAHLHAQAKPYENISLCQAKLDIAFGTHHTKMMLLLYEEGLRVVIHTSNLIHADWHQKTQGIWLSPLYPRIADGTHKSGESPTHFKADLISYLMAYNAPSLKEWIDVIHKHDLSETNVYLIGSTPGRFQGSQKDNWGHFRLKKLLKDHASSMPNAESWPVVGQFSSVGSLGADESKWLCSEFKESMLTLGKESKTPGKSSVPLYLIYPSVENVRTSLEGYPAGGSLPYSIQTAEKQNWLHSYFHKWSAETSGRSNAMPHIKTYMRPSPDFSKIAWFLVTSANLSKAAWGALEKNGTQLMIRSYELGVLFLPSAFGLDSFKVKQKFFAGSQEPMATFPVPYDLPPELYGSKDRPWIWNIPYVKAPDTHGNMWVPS
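Steps: enzyme plus compound, 15 min RT; add biotin/phosphotyrosine-FITC oligonucleotide (15 nM final), react 5 min; add donor/acceptor beads (10 ug/ml final), 10 min; read AlphaScreen. Tdp1 at 1 nM final.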
VDR inhibitor – vitamin D3 receptor (human) inhibition; P11473; VDR-SRC2-3 peptide fluorescence polarization, 2 h; Potency, µM, for inactives: max response, negative = inhibition, most hits filed as inhibitors; 400,000 tested, 0.93% active; AID 504847
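Measured by FP: displacement of SRC2-3 coactivator peptide from VDR by library compounds, following a two-hour ambient incubation.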
TDP1 cell noCPT – qHTS for Inhibitors of human tyrosyl-DNA phosphodiesterase 1 (TDP1): qHTS in cells in absence of CPT; DT40 Tdp1-/- hTDP1 cells, no CPT, ATP luminescence, 48 h; Potency, µM (top dose mostly 46.2 µM), without a hit: at the top dose activity change, negative = growth inhibition, hits mostly inhibitors; 420,000 tested, 15% active; further: nearly all actives have a fitted effect of over 55% in size
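Compound effects on proliferation are scored in DT40 Tdp1-/-;hTDP1 cells in the absence of CPT. ATP levels (CellTiter-Glo luminescence) are recorded after a ≥48 hr, 37 °C incubation.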
Numbers without * were called inactive; ? = inconclusive; . = no result given; ! = a repeat was not active; [ ] = remark or other dose. Compounds with a hit are over-represented: about 18% of the library has one in this group of screens. The call rests on the fitted dose curve; in most records, active means well fitted curve in the direction sought with a large enough effect; inconclusive means small, poorly fitted or top-dose-only effect, or another doubt; inactive means no such curve, though single readings can be large; an effect the other way counts as inactive or inconclusive. On the % scale 0 is the no-effect control and ±100 the full control effect; potency means the concentration at half of the fitted maximal effect.

SMILES	KAT2A inh	PLK1 PBD inh	DT40 TDP1 CPT	TDP1 block	VDR inhibitor	TDP1 cell noCPT
Cc1c(P(=S)(c2ccccc2)c2ccccc2)c2ccccc2n1C	.	.	.	-2%	.	.
CCCCOC(=O)C1=C(N)OC2=C(C(=O)CC(C)(C)C2)[C@]12C(=O)N(C)c1ccccc12	-18%	-1%	-27%	2%	1%	?
O=C(c1ccc(N2CC3CC(C2)c2cccc(=O)n2C3)c([N+](=O)[O-])c1)N1CCCC1 (stereo not given)	-8%	-1%	3%	4%	-4%	-8%
COc1ccc(-n2c(-c3ccccc3Br)nc3ccccc3c2=O)cc1	1%	-5%	?	.	4%	21µM*
CC(NS(=O)(=O)OCC(Cl)(Cl)Cl)c1ccccc1 (stereo not given)	-2%	-3%	6%	.	-9%	5%
Cc1ccc(C(=O)N[C@@H](C)CN2C3=NC[C@@H](Cc4ccccc4)N3C[C@H]2Cc2ccc(O)cc2)cc1Br	1%	-9%	6.5µM*	5%	-12%	7.3µM*
COc1ccc(OC)c(-n2c(O)c(/C=C3\C=Nc4ccccc43)c(=O)[nH]c2=O)c1	0%	9.5µM*	?	.	-24%	-29%
CCCNC(=O)N1[C@H]2CC[C@@H]1C(C(=O)OC)=C(c1cccc(OC)c1OC)C2	.	-14%	-21%	.	1%	-8%
C[C@H](CO)N1C[C@H](C)[C@@H](CN(C)Cc2ccccc2)Oc2c(NC(=O)c3ccncc3)cccc2C1=O	1%	-21%	?	6%	-8%	23µM*
[Hg+][c]1ccccc1	0.45µM*	.	0.089µM*	11%	13µM*	0.1µM*
COC(=O)C1=C(c2c(C)noc2C)C[C@@H]2CC[C@H]1N2C(=O)N1CCCC1	6%	-1%	-2%	-1%	8%	3%
COc1ccc(-n2c(-c3ccco3)nc3ccccc3c2=O)cc1	37%	1%	?	5%	7%	23µM*
CCCCC/C=C\C/C=C\C/C=C\C/C=C\CCCC(=O)NCCc1ccc(O)c(O)c1	18µM*	.	.	-6%	40µM*!	.
CCOC(=O)/C=C(C)/C=C/CC(C)CCCC(C)C (stereo not given)	1%	.	.	.	0%	.
CC(C)=CC1C(C(=O)OCN2C(=O)C3=C(CCCC3)C2=O)C1(C)C (stereo not given)	2%	.	-28%	.	3%	-23%
CN(C)S(=O)(=O)c1cc(NC(=O)C[N+]23CCN(CC2)CC3)ccc1Cl	-2%	-5%	-6%	-4%	-5%	1%
COc1cc(/C=C/c2nc3ccccc3c(=O)n2-c2ccc(O)cc2)ccc1O	0%	38%	?	.	0%	?
O=c1[nH]c2ccccc2n1C1CCN(C(CCc2ccccc2)c2nnnn2Cc2ccccc2)CC1 (stereo not given)	.	1%	2.3µM*	.	.	2.6µM*
C/C(=C\c1csc(C)n1)[C@@H]1C[C@@H]2O[C@]2(C)CCC[C@H](C)[C@H](O)[C@@H](C)C(=O)C(C)(C)[C@@H](O)CC(=O)O1	-6%	.	0.0012µM*	.	-4%	0.0013µM*
CN(C)C1C(=O)C(C(N)=O)=C(O)[C@@]2(O)C(=O)C3=C(O)c4c(O)cccc4[C@@](C)(O)C3CC12 (stereo not given in full)	-3%	.	?	-7%[56.1 µM]	.	?
COc1ccc(OC)c(N2C(=O)/C(=C/c3ccco3)C(=O)NC2=S)c1	13µM*	2.4µM*	-21%	.	?	-27%
COc1cccc(-n2c(C)nc3ccccc3c2=O)c1	-11%	-6%	-29%	0%	29%	-12%
O=C(CNC(=O)c1ccc(Br)cc1)NCC(=O)OCC(=O)c1ccc([N+](=O)[O-])cc1	-3%	-8%	?	8%	?	-14%
